The values below come from PubChem BioAssay.

A short description of assay [1]: compounds binding Alexa647 anti-His antibody – biochemical, small-molecule microarray, 635 nm fluorescence, artefact control for SMM control protein annotation, primary screen (AID 1128).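 Further: score merges feature fluorescence with signal-to-noise for each printed compound spot.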 The settings on record: higher = more signal.
In assay [2] the test system is Human papillomavirus type 1a E7 protein (residues 1-88). The assay is described as follows: HPV1a E7 small-molecule binders, primary screen, biochemical, small-molecule microarray, residues 1-88, 635 nm (AID 1129). The conditions noted are these: small-molecule microarray binding, fluorescence 635 nm; higher = more signal.
The target in assay [3] is Focal adhesion kinase 1 (Homo sapiens) (UniProt Q05397). The experiment in a line: PTK2 protein binding on printed compound slides – biochemical, small-molecule microarray, 635/667 nm fluorescence, BSA, DTT, primary screen (AID 1130).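 Further: composite of spot emission at 667 nm and signal to noise over triplicate slides.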 The conditions noted are these: 635 nm fluorescence, higher = more signal.
Assay [4] deals with Fibrinogen (Alexa647-labelled). The assay is described as follows: Alexa647-fibrinogen binding to printed small molecules – biochemical, small-molecule microarray, 635/667 nm fluorescence, artefact control for SMM control-protein annotation, profiling panel (AID 1131).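 Further: z-score merges 667 nm fluorescence with per-spot signal-to-noise over triplicate slides.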 The conditions noted are these: fibrinogen-A647 binding fluorescence, higher = more signal.
For assay [5], the target named is Follistatin (Homo sapiens) (UniProt P19883). The experiment in a line: FST protein binding to printed compounds – biochemical, small-molecule microarray, 635/667 nm fluorescence, primary screen (AID 1132). The conditions noted are these: 635 nm fluorescence, higher = more signal.
The target of assay [6] is Fibroblast growth factor 2 (Homo sapiens) (UniProt P09038). The experiment in a line: basic fibroblast growth factor binding to printed compounds – biochemical, small-molecule microarray, 635/667 nm fluorescence, primary screen (AID 1133). The conditions noted are these: FGF2, fluorescence 635/667, higher = more signal.
Assay [7] is described as follows: JC-1 mitochondrial potential readout, lung cancer cells – cell-based, A549, JC-1 fluorescence, basal, 24 h, 100 nL, profiling panel (AID 1138).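 Further: A549 lung adenocarcinoma cells under basal conditions with no added stimulus; test concentration not given here.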 The conditions noted are these: higher = more signal.
The test system of assay [8] is Lefty1. The experiment in a line: Lefty1 protein binding to printed compounds – biochemical, small-molecule microarray, 635/667 nm fluorescence, primary screen (AID 1139). The settings on record: fluorescence 635/667, higher = more signal.
Assay [9] concerns wheat germ agglutinin (Triticum aestivum), Alexa647-labelled. The assay is described as follows: Alexa647-WGA lectin binding to printed small molecules – biochemical, small-molecule microarray, 635/667 nm fluorescence, artefact control for SMM control-protein annotation, profiling panel (AID 1140).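 Further: score merges 667 nm feature emission with signal to noise over triplicate slides.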 The conditions noted are these: WGA-A647 binding, 635 nm fluorescence, higher = more signal.

The target of assay [10] is Luciferin 4-monooxygenase (Photinus pyralis) (UniProt P08659). The assay is described as follows: inhibition of purified Photinus pyralis luciferase – biochemical, luminescence, purified enzyme, 2006 set, primary screen (AID 1141).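 Further: cell-free assay with purified firefly luciferase at 100 ng per well in PBS; test concentration not given here.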 The settings on record: purified firefly luciferase, SteadyGlo luminescence, 30 min; higher = more signal, called active from +8 up or from −8 down.

For assay [11], the system named is Wnt5a (protein binding on small-molecule microarray). The experiment in a line: small molecules binding Wnt5a protein – biophysical, small-molecule microarray, 635/667 nm fluorescence, primary screen (AID 1142).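 Further: fluorescence read at 667 nm with signal to noise per printed feature.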 The conditions noted are these: 635 nm fluorescence, higher = more signal.
Assay [12] is described as follows: ATP-based viability of Huh7 replicon cells – cell-based, CellTiter-Glo luminescence, basal, 48 h, cytotoxicity control for HCV replication inhibitor project, primary screen (AID 1143).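 Further: Huh7 hepatoma cells carrying a hepatitis C replication reporter with no stimulus; test concentration not given here.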 The conditions noted are these: higher = more signal, called active from +8 up or from −8 down.
Assay [13] is described as follows: Pseudomonas biofilm growth suppression – PAO1 strain, BacTiter-Glo luminescence, LB-PBS, primary screen (AID 1144). The conditions noted are these: P. aeruginosa PAO1 biofilm, 12 h, higher = more signal.
The nature of assay [14]: basal CRE-LacZ reporter activity in PC12 – cell-based, unstimulated, primary screen (AID 1145). The settings on record: no forskolin, luminescence, 4.5 h, higher = more signal, called active from +8 up or from −8 down.
Assay [15] can be described thus: forskolin-driven CRE-LacZ activity in PC12 – cell-based, CRE-LacZ reporter, forskolin-stimulated, primary screen (AID 1146).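 Further: PC12 cells with 6xCRE LacZ reporter stimulated by forskolin 10 µM; beta-galactosidase reporter signal reflecting CREB driven transcription.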 The settings on record: luminescence, 4.5 h, higher = more signal, called active from +8 up or from −8 down.
Assay [16] has as its target Streptavidin (Streptomyces avidinii) (UniProt P22629). The assay is described as follows: compounds binding control protein streptavidin – biophysical, small-molecule microarray, 635/667 nm fluorescence, artefact control for SMM compound annotation, primary screen (AID 1147).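 Further: signal reflects streptavidin binding to arrayed compounds as a control protein.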 The settings on record: higher = more signal.
The nature of assay [17]: probe aInhba binding on compound microarray – biochemical, small-molecule microarray, 635/667 nm fluorescence, primary screen (AID 1148).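 Further: score merges 667nm spot fluorescence with signal-to-noise for antibody binding to printed compounds.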 The settings on record: higher = more signal.
The target of assay [18] is Torsin-1A (Homo sapiens) (UniProt O14656). The experiment in a line: TOR1A wild-type binding on microarray – cell lysate, small-molecule microarray, lysate, 635/667 nm, primary screen (AID 1149). The conditions noted are these: COS7 hTOR1A-WT lysate, 635 nm fluorescence, higher = more signal.
The target is the same in assay [19]. The assay is described as follows: torsin A mutant lysate binding on microarrays – cell lysate, small-molecule microarray, COS7 lysate, 635/667 nm fluorescence, primary screen (AID 1150).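 Further: score pools 667 nm emission and signal to noise measuring lysate protein binding.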 The conditions noted are these: COS7 hTOR1A mutant lysate, 635 nm fluorescence, higher = more signal.
For assay [20], the system named is Sonic hedgehog protein (Shh). The experiment in a line: Sonic hedgehog microarray binding compounds – biochemical, small-molecule microarray, 635/667 nm fluorescence, primary screen (AID 1151).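 Further: Shh protein binding to compounds spotted on small-molecule microarray slides; score combines spot fluorescence intensity with signal-to-noise across triplicate slides.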 The settings on record: 635 nm fluorescence, higher = more signal.

Calls of active or inactive are those of the source. Unless noted, how the calls were made is not given here.

Sequence of Focal adhesion kinase 1 (Homo sapiens) (Q05397 whole entry, looked up): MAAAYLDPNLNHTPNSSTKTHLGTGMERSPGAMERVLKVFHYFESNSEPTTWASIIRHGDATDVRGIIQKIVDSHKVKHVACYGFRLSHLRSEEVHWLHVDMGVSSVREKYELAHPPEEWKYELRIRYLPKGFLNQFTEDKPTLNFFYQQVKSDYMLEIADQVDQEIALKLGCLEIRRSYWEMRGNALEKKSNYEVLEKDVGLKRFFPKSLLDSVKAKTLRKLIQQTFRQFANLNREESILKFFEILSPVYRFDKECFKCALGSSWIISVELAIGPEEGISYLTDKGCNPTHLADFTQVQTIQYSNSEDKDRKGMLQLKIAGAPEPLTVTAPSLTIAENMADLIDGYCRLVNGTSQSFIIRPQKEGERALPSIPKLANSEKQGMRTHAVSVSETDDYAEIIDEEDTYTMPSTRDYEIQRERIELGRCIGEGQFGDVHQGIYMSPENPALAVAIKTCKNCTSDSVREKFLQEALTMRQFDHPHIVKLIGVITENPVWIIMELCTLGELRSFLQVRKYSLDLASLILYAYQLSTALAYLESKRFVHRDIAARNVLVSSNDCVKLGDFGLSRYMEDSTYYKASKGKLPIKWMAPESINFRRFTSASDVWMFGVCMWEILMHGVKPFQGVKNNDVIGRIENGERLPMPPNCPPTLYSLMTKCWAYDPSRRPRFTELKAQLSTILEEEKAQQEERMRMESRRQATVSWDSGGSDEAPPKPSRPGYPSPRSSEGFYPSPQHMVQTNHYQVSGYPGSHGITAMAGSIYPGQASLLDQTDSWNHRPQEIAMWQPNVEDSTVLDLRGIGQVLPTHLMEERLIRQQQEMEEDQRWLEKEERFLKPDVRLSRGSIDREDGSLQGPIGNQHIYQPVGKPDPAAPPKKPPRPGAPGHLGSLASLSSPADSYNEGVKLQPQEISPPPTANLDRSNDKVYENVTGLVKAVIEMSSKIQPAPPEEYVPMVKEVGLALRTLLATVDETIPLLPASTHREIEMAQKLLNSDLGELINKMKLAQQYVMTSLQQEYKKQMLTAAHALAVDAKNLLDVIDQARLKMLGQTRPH
Sequence of Follistatin (Homo sapiens) (P19883 whole entry, looked up): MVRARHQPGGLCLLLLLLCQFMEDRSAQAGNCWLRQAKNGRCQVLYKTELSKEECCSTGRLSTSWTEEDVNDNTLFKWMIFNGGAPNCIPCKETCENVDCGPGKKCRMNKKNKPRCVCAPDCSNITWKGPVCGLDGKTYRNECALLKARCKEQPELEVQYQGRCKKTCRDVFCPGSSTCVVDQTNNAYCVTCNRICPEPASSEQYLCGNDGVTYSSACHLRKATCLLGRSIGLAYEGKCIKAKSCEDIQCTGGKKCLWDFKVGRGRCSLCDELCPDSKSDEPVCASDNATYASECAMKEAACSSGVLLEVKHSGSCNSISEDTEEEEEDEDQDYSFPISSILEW
Sequence of Torsin-1A (Homo sapiens) (O14656 whole entry, looked up): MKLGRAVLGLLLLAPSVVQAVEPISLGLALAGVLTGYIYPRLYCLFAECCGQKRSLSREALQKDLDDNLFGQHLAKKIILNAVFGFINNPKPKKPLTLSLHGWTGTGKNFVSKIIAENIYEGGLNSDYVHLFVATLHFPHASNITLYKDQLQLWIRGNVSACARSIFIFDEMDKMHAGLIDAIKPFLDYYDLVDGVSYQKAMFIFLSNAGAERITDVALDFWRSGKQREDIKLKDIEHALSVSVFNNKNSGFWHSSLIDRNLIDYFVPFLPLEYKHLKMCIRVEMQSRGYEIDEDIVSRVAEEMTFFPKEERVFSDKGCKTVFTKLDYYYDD
Sequence of Streptavidin (Streptomyces avidinii) (P22629 whole entry, looked up): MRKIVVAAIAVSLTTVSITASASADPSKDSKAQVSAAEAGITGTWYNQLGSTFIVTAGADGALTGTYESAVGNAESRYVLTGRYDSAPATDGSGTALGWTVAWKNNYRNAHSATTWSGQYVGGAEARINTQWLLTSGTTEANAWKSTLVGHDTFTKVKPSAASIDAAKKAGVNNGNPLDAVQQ
Sequence of Luciferin 4-monooxygenase (Photinus pyralis) (P08659 whole entry, looked up): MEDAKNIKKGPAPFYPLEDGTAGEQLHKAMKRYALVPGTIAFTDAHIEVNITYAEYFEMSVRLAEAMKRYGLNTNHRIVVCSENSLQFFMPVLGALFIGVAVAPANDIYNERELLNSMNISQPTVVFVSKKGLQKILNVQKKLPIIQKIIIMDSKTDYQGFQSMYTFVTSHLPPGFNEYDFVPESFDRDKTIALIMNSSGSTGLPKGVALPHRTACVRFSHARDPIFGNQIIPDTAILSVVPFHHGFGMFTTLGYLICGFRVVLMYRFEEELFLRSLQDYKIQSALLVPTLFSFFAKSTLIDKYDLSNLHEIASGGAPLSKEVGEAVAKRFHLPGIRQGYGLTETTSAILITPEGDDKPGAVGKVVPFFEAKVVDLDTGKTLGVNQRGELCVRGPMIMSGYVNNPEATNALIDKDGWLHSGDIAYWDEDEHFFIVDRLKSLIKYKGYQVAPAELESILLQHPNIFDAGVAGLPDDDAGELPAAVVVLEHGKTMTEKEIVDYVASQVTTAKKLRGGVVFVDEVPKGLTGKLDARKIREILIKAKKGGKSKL
Sequence of Fibroblast growth factor 2 (Homo sapiens) (P09038 whole entry, looked up): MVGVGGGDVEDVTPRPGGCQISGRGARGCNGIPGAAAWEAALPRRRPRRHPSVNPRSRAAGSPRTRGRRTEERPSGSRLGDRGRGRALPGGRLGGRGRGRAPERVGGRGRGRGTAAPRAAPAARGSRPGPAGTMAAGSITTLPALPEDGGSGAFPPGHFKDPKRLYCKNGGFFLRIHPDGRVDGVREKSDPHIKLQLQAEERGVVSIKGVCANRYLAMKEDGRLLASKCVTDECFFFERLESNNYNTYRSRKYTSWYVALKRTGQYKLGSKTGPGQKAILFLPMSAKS

On to `Cc1ccc([C@H]2[C@H](C(=O)O)[C@H](Sc3ccccc3)[C@@H](C(C)C)N2S(=O)(=O)c2ccc(C)cc2)cc1`, for which the composite z-score in assay [1] was 0.229; in assay [2] it was 1.19; in assay [3], 0.344; in [4] it was 0.996; in assay [5], 0.744; in assay [6], -0.228. In addition, the composite z-score is 0.127 in [8]; 0.798 in [9]; 0.378 in assay [11]; 0.93 in assay [16]; -0.231 in assay [17]; 0.495 in assay [18]. Moreover, the composite z-score is 0.612 in [19] and -0.861 in assay [20]. The z-score in [7] is -1.31; in [10], 0.426 (inactive); in [12] it was -2.04 (inactive); in assay [13], 0.766 (inactive); in assay [14], -0.676 (inactive); in assay [15], -0.728 (inactive).

For `O=C(CCN1CCOCC1)c1cccc(O)c1`, the composite z-score was 1.52 in assay [1]; 0.854 in [2]; 0.531 in assay [3]; 0.884 in [4]; 1.35 in assay [5]; 1.55 in assay [6]. The composite z-score was 1.41 in assay [8]; 1.07 in assay [9]; 0.361 in assay [11]; 0.802 in [16]; -0.0962 in [17]; 2.59 in [18]. In addition, the composite z-score in [19] was 1.38; in [20], 1.82. Also, the z-score in [7] is 0.574; in [10] it was 0.618 (inactive); in [12], -2.97 (inactive); in assay [13], -0.779 (inactive); in assay [14], 0.182 (inactive); in [15], 5.37 (inactive).

In the case of `C=C(COC)C(=O)CC[C@H](OC(C)=O)c1cccc(OCCO)c1`, the composite z-score in [1] is -0.704; in assay [2], -0.586; in assay [3], -0.138; in [4] it was -0.708; in assay [5], 1.2; in [6], 1.49. Also, the composite z-score in [8] is -0.332; in [9] it was -1.16; in assay [11], 0.145; in assay [16], -1.1; in [17] it was -0.142; in assay [18] it was 0.315. The composite z-score was determined as 0.142 in assay [19] and 0.9 in assay [20]. Besides, the z-score was -0.37 in assay [7]; -0.679 (inactive) in assay [10]; -3.15 (inactive) in [12]; 0.198 (inactive) in assay [13]; 0.942 (inactive) in assay [14]; 0.203 (inactive) in assay [15].

`Cc1cc(C)c(C(O)C2C=CC3C(=O)N(C)C(=O)C3N2Nc2ccccc2)c(C)c1` (stereo not given): the composite z-score was 1.83 in assay [1]; 0.496 in [2]; 0.471 in assay [3]; 0.992 in assay [4]; 0.72 in assay [5]; -0.0568 in assay [6]. For the same compound, the composite z-score in assay [8] is -0.765; in [9], 0.847; in assay [11] it was 0.701; in [16] it was 0.66; in assay [17], 1.55; in assay [18], 0.405. Further, the composite z-score in assay [19] is 0.738; in [20], -0.0207. The z-score was 0.362 in assay [7]; 0.568 (inactive) in assay [10]; 1.06 (inactive) in assay [12]; 0.3 (inactive) in assay [13]; 0.246 (inactive) in [14]; -0.354 (inactive) in assay [15].

In the case of `C=CC[C@@]1(C(=O)N2CCOCC2)N=C(c2ccc(OCCCO)cc2)O[C@@H]1c1ccccc1N=[N+]=[N-]`, the composite z-score stood at 1.58 in assay [1]; 1.24 in [2]; 0.304 in assay [3]; 0.752 in assay [4]; 1.33 in assay [5]; 1.05 in [6]. Besides, the composite z-score worked out at 0.135 in assay [8]; 1.13 in assay [9]; 0.331 in assay [11]; 1.73 in [16]; 0.2 in assay [17]; 0.41 in assay [18]. Moreover, the composite z-score in assay [19] amounted to 0.386; in assay [20], 0.0055. In addition, the z-score in assay [7] was 0.0318; in assay [10], -11.4 (active); in assay [12], -4.09 (inactive); in assay [13], -0.726 (inactive); in assay [14], -0.333 (inactive); in assay [15] it was -1.34 (inactive).
